These results are taken from publication PMC7862700, “An all-to-all approach to the identification of sequence-specific readers for epigenetic DNA modifications on cytosine”.

Common to all, as to experiment: DAPPL (digital affinity profiling via proximity ligation, sequencing); 10 mM Tris-HCl pH 7.5, 50 mM NaCl, 1 mM DTT, 4% glycerol, room temperature, 30 min; GST-TFs on glutathione beads, 16-mer random dsDNA library, 0.1% formaldehyde crosslink after washing; high values mean tight binding
In one test the target is T1, FLI1 (Homo sapiens, UniProt Q01543 1-452).
T1 sequence: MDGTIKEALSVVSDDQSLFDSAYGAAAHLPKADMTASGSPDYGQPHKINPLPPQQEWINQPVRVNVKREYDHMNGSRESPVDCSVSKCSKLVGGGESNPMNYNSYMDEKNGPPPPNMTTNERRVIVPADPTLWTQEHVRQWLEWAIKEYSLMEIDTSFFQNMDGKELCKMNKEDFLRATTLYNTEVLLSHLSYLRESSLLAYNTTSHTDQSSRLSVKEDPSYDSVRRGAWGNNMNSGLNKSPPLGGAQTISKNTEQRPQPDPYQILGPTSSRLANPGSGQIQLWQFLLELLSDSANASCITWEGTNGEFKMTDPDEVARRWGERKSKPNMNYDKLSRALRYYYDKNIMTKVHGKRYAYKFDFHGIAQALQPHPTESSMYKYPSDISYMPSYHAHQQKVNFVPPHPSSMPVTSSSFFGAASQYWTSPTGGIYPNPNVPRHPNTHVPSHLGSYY
The following applies: protein: recombinant; tags: N-terminal GST; dsDNA, one strand shown. The essentials: (§1)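 After expression in yeast as GST fusions, human transcription factors were bound to glutathione beads, DNA-barcoded and mixed with a tag-only sample. The pools were incubated with 200 nmole of a 16-mer random double-stranded DNA library in Tris/NaCl/DTT/glycerol buffer (30 min, room temperature), washed and crosslinked with 0.1% formaldehyde. Proximity ligation with BsaI/T4 ligase ran for 1 h at 37 °C, before PCR amplification and sequencing on an Illumina NextSeq500. Binding signal is a hexamer's read frequency for a factor divided by its frequency for the tag-only sample.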

The target of the next test is T2, ELK1 (Homo sapiens, UniProt P19419 1-428).
T2 sequence: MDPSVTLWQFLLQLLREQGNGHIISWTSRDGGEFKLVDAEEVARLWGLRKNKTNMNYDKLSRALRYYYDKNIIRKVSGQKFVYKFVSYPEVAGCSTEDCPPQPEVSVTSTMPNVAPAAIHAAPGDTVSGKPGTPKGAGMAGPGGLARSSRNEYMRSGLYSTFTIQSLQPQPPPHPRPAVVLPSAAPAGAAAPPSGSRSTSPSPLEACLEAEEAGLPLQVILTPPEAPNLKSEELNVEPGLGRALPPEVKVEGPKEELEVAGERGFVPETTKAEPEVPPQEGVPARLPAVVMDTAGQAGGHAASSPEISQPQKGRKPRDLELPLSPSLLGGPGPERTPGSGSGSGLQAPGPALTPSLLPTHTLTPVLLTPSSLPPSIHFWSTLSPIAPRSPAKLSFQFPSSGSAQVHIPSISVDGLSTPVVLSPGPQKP
The conditions noted are these: protein: recombinant; tags: N-terminal GST; dsDNA, one strand shown. The essentials:
as §1

In the next test the target is T3, GABPA (Homo sapiens, UniProt Q06546 1-454).
T3 sequence: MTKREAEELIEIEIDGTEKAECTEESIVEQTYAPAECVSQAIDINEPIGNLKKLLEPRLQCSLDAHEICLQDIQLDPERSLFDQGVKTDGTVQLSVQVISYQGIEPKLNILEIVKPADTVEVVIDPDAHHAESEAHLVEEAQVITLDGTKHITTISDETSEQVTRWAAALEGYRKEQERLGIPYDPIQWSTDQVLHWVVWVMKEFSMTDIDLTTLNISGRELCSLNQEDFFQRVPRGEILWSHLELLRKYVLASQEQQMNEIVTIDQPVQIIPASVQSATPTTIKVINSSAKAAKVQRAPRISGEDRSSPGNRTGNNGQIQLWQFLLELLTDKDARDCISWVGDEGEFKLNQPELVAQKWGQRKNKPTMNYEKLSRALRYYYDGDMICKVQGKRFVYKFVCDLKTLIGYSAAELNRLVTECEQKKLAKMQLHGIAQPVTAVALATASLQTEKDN
The conditions noted are these: protein: recombinant; tags: N-terminal GST; dsDNA, one strand shown. The essentials:
as §1

For a further test, the target named is T4, ERG (Homo sapiens, UniProt P11308 1-479).
T4 sequence: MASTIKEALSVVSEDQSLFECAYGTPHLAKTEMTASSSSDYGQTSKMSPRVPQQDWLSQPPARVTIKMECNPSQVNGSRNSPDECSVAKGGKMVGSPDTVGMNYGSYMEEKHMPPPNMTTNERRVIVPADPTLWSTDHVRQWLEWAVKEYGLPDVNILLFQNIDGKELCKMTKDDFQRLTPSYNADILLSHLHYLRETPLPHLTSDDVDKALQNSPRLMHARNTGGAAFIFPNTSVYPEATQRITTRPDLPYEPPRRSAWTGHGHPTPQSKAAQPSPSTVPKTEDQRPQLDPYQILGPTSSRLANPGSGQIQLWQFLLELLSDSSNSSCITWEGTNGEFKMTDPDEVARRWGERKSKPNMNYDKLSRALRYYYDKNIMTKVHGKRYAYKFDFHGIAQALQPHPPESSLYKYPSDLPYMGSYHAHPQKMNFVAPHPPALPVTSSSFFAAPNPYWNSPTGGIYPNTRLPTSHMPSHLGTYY
The following applies: protein: recombinant; tags: N-terminal GST; dsDNA, one strand shown. In outline: as §1

The target in another test is ELF1 (Homo sapiens, UniProt P32519 1-619). The following applies: protein: recombinant; tags: N-terminal GST; dsDNA, one strand shown. In outline: as §1
Sequence of ELF1 (P32519 whole entry): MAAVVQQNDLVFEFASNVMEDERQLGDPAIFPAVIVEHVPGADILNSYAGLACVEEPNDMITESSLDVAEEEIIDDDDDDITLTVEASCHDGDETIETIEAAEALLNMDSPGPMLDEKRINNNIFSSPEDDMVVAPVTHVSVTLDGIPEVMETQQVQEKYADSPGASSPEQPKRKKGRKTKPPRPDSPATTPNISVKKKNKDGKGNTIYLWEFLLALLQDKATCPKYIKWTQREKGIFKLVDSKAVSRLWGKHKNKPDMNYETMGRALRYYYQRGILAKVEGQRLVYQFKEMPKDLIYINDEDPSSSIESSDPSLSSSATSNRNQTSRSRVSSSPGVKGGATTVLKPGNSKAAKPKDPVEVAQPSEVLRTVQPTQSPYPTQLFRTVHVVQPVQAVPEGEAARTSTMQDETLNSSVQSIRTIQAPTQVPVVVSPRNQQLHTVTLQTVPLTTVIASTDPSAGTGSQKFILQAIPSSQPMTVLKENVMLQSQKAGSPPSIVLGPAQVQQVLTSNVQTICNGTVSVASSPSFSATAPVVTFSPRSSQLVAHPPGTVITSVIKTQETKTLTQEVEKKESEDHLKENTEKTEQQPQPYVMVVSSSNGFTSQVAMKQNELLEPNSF
Another test addresses T5, EHF (Homo sapiens, UniProt Q9NZC4 1-300).
T5 sequence: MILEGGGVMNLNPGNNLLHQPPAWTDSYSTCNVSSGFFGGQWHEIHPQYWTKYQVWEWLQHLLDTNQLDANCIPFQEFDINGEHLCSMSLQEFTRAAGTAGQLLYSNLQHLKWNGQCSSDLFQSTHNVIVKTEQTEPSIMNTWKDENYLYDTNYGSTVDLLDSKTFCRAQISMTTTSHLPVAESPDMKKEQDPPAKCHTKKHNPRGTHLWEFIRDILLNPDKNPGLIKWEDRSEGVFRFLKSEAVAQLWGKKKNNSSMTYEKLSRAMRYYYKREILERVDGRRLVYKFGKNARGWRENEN
The following applies: protein: recombinant; tags: N-terminal GST; dsDNA, one strand shown. The essentials:
as §1

The target of the next test is SPI1 (Homo sapiens, UniProt P17947 1-270). The conditions noted are these: protein: recombinant; tags: N-terminal GST; dsDNA, one strand shown. The essentials: as §1
For a further test, the target named is SPIB (Homo sapiens, UniProt Q01892 1-262). The following applies: protein: recombinant; tags: N-terminal GST; dsDNA, one strand shown. The essentials: as §1
Sequence of SPIB (Q01892 whole entry): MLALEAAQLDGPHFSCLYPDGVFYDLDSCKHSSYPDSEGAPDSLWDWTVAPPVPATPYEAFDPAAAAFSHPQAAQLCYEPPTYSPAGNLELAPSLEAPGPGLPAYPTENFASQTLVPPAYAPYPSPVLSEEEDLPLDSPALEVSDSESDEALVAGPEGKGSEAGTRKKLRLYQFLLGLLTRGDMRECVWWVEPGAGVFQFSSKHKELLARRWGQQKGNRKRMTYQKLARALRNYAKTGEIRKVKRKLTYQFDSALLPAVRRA
A further test addresses T6, ELK3 (Homo sapiens, UniProt P41970 1-407).
T6 sequence: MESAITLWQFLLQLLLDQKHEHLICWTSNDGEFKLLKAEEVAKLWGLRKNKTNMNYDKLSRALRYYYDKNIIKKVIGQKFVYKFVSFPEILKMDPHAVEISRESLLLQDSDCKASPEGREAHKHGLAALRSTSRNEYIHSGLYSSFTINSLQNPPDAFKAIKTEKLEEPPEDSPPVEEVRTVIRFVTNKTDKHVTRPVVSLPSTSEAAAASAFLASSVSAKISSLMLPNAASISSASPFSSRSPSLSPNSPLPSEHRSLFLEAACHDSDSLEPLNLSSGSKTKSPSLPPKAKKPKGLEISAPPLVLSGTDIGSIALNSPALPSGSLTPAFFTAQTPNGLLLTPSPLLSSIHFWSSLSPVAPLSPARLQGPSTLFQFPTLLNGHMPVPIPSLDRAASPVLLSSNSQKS
The conditions noted are these: protein: recombinant; tags: N-terminal GST; dsDNA, one strand shown. In outline:
as §1

Another test concerns the target T7, FEV (Homo sapiens, UniProt Q99581 1-238).
T7 sequence: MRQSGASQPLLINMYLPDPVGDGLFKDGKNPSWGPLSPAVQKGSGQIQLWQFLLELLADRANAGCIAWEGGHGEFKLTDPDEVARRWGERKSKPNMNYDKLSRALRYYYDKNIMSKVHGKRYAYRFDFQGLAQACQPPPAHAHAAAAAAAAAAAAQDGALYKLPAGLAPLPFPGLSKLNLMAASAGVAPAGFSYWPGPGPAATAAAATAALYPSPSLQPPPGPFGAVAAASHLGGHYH
The conditions noted are these: protein: recombinant; tags: N-terminal GST; dsDNA, one strand shown. In outline: as §1

A further test has as its target ETV5 (Homo sapiens, UniProt P41161 1-510). The conditions noted are these: protein: recombinant; tags: N-terminal GST; dsDNA, one strand shown. The essentials: as §1
The next test addresses HSF1 (Homo sapiens, UniProt Q00613 1-529). The conditions noted are these: protein: recombinant; tags: N-terminal GST; chain copies: 3; dsDNA, one strand shown. In outline:
as §1

For a further test, the target named is T8, SPIC (Homo sapiens, UniProt Q8N5J4 1-248).
T8 sequence: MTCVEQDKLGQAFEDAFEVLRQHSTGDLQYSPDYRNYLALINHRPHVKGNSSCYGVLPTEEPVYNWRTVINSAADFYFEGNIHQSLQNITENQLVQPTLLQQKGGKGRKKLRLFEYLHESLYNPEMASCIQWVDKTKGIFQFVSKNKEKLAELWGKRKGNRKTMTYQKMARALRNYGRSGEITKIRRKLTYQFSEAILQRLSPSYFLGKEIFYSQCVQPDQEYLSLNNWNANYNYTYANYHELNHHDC
The following applies: protein: recombinant; tags: N-terminal GST; dsDNA, one strand shown. The essentials:
as §1

In the next test the target is ELF4 (Homo sapiens, UniProt Q99607 1-663). The following applies: protein: recombinant; tags: N-terminal GST; dsDNA, one strand shown. The essentials: as §1
Sequence of ELF4 (Q99607 whole entry): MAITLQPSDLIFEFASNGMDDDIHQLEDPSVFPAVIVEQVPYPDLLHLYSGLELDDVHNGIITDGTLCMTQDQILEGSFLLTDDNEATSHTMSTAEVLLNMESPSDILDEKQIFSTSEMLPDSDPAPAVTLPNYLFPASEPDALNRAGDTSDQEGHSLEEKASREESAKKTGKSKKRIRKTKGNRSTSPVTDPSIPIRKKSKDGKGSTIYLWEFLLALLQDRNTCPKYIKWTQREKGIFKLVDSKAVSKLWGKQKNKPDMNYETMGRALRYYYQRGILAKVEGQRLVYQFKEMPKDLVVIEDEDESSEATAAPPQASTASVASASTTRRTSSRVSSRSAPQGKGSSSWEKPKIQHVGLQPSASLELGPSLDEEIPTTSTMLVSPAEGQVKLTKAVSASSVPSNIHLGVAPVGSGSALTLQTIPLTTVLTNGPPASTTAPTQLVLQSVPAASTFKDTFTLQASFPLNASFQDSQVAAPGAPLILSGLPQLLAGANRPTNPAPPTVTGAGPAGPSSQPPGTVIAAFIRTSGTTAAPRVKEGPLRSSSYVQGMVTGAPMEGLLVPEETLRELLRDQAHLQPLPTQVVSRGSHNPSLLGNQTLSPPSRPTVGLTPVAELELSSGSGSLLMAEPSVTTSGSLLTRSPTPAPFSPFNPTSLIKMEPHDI
The target of a further test is T9, ELK4 (Homo sapiens, UniProt P28324-2 1-405).
T9 sequence: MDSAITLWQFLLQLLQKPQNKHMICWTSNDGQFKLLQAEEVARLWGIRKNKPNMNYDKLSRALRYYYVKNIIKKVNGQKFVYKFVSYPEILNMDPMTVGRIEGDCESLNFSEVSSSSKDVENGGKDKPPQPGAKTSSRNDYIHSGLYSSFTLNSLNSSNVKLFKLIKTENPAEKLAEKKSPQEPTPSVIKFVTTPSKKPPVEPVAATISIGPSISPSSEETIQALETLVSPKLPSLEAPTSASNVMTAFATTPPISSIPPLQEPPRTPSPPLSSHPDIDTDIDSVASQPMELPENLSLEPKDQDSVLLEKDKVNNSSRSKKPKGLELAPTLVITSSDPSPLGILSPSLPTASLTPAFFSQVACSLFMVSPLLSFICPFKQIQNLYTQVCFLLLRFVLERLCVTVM
The following applies: protein: recombinant; tags: N-terminal GST; dsDNA, one strand shown. In outline:
as §1

The target of another test is T10, ETV2 (Homo sapiens, UniProt O00321 1-342).
T10 sequence: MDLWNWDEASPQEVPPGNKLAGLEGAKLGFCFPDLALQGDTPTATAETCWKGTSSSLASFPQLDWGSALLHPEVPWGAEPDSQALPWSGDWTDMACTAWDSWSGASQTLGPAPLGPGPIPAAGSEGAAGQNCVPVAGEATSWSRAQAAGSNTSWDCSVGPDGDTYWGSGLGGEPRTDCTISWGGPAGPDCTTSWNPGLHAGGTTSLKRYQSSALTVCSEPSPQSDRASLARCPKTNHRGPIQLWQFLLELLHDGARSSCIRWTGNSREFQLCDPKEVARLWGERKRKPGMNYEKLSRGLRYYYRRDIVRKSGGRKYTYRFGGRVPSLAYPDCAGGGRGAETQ
The following applies: protein: recombinant; tags: N-terminal GST; dsDNA, one strand shown. In outline: as §1

For another test, the target named is T11, ELF3 (Homo sapiens, UniProt P78545 1-371).
T11 sequence: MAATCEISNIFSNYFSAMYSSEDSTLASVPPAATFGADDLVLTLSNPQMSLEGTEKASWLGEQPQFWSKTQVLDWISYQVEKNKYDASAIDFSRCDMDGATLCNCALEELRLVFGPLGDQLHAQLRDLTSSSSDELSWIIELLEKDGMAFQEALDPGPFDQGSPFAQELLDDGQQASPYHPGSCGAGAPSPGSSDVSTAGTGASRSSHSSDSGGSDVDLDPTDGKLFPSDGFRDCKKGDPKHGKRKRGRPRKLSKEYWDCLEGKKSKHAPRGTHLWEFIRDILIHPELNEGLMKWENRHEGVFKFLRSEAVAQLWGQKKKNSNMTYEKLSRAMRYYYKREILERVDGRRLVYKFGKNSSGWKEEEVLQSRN
The following applies: protein: recombinant; tags: N-terminal GST; dsDNA, one strand shown. The essentials:
as §1

For a further test, the target named is CRX (Homo sapiens, UniProt O43186 1-299). The following applies: protein: recombinant; tags: N-terminal GST; dsDNA, one strand shown. The essentials:
as §1

The target in a further test is ETV1 (Homo sapiens, UniProt P50549 1-477). The conditions noted are these: protein: recombinant; tags: N-terminal GST; dsDNA, one strand shown. In outline: as §1
Sequence of ETV1 (P50549 whole entry): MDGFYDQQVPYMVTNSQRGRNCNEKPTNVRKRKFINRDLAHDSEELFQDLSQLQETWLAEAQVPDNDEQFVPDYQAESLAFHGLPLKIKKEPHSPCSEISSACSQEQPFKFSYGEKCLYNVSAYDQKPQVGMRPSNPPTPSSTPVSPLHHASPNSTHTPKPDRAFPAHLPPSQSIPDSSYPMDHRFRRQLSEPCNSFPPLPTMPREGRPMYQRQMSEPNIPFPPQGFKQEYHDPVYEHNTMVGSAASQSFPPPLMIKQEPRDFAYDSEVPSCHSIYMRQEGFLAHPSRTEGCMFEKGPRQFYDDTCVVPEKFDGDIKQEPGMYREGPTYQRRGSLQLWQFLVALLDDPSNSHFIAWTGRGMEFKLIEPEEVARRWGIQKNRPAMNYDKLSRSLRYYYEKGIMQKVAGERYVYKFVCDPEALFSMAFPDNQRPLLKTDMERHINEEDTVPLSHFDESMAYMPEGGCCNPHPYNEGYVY

Sequence of ETV5 (P41161 whole entry): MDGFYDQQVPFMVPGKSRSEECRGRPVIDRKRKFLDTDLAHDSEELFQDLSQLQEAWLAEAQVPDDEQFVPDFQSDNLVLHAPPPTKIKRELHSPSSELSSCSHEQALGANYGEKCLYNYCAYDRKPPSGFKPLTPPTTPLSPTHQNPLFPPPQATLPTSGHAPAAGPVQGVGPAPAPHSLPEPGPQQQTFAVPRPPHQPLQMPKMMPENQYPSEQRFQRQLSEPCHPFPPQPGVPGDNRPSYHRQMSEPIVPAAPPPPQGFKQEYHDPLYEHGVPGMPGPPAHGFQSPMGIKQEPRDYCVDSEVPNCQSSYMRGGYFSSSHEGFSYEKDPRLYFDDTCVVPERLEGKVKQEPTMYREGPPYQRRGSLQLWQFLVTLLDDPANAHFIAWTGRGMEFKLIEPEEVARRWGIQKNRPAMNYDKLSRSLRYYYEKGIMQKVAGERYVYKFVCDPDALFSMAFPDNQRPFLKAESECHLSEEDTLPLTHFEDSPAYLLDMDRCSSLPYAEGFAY
Sequence of HSF1 (Q00613 whole entry): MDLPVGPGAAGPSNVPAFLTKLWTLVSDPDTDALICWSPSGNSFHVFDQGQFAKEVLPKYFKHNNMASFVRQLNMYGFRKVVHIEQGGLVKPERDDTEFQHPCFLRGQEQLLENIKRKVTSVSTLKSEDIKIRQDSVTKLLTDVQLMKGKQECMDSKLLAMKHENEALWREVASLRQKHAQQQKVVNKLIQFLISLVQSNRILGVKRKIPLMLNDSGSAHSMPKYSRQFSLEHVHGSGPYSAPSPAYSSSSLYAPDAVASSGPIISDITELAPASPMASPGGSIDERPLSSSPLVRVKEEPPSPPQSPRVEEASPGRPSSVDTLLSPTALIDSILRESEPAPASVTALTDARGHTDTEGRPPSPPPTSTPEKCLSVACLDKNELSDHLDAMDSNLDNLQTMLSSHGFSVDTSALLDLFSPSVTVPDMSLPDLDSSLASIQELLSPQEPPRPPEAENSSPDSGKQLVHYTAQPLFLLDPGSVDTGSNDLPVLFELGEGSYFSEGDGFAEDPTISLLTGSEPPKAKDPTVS
Sequence of CRX (O43186 whole entry): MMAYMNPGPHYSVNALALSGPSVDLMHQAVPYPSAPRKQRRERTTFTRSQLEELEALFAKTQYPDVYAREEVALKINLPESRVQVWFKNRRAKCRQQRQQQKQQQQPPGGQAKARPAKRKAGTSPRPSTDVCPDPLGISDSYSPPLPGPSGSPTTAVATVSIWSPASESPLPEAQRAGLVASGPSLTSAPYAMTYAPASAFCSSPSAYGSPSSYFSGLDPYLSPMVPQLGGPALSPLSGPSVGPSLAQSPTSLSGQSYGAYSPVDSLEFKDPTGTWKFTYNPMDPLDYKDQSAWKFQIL

With ATCTCA, the binding signal with FLI1 is 1.17 fold enrichment (6-mer frequency, TF over GST control); in the test with ELK1 it was 1.18 fold enrichment (6-mer frequency, TF over GST control); with GABPA it was 1.15 fold enrichment (6-mer frequency, TF over GST control); with ERG, 1.11 fold enrichment (6-mer frequency, TF over GST control); with ELF1, 1.2 fold enrichment (6-mer frequency, TF over GST control); with EHF, 1.25 fold enrichment (6-mer frequency, TF over GST control). Also, the binding signal with SPI1 was 1.12 fold enrichment (6-mer frequency, TF over GST control); with SPIB, 1.19 fold enrichment (6-mer frequency, TF over GST control); with ELK3, 1.18 fold enrichment (6-mer frequency, TF over GST control); with FEV it was 1.16 fold enrichment (6-mer frequency, TF over GST control); with ETV5, 1.18 fold enrichment (6-mer frequency, TF over GST control); with HSF1, 1.19 fold enrichment (6-mer frequency, TF over GST control). Moreover, the binding signal in the test with SPIC was 1.14 fold enrichment (6-mer frequency, TF over GST control); with ELF4 it was 1.18 fold enrichment (6-mer frequency, TF over GST control); with ELK4 it was 1.14 fold enrichment (6-mer frequency, TF over GST control); with ETV2, 1.23 fold enrichment (6-mer frequency, TF over GST control); with ELF3 it was 1.22 fold enrichment (6-mer frequency, TF over GST control); in the test with CRX, 1.51 fold enrichment (6-mer frequency, TF over GST control). Besides, the binding signal with ETV1 was 1.16 fold enrichment (6-mer frequency, TF over GST control).
